This is part of a sample that, as a whole, favours compounds with a hit. Of some 83,000 tested, about 20% had one in any assay.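 Single-concentration screen, 48 h exposure, 96-well plates. Endpoint: percent growth. Below 10 = active.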 A number with no mark means an inactive call. Calls of active or inactive are those of the source.

Among the test systems are SK-MEL-2 melanoma; EKVX NSCLC; SN12C renal; UO-31 renal; TK-10 renal; ACHN renal; A498 renal; CCRF-CEM leukemia; MOLT-4 leukemia; SR leukemia; RPMI-8226 leukemia; OVCAR-8 ovarian; OVCAR-5 ovarian; OVCAR-4 ovarian; SK-OV-3 ovarian; IGROV1 ovarian; OVCAR-3 ovarian; HS 578T breast; NCI/ADR-RES ovarian.
Holding throughout (test): NCI-60 one-dose screen, 48 h (100 = growth as untreated, 0 = no growth, -100 = all killed)
Common to all, as to conditions: 10 µM unless noted

On to `CN(C)c1ccc2cc(-c3nc4ccccc4s3)c(N)nc2c1`, for which the growth in the experiment on SK-MEL-2 melanoma was 51.5%; in the experiment with EKVX NSCLC, 67.7%; in the experiment with SN12C renal it was 48.5%; with UO-31 renal it was 51.8%; with TK-10 renal, 111%; in the experiment on ACHN renal, 102%. For the same compound, the growth in the experiment on A498 renal is 38.2%; with CCRF-CEM leukemia, 6.43% (active); in the experiment with MOLT-4 leukemia, 22.4%; in the experiment on SR leukemia it was 20.9%; with RPMI-8226 leukemia, 10.6%; in the experiment on OVCAR-8 ovarian, 67.8%. The growth in the experiment with OVCAR-5 ovarian is 121%; in the experiment with OVCAR-4 ovarian, 78.3%; in the experiment with SK-OV-3 ovarian, 50.9%; in the experiment on IGROV1 ovarian, 63.6%; with OVCAR-3 ovarian, 11.9%; in the experiment on HS 578T breast, 91.9%. Besides, the growth in the experiment on NCI/ADR-RES ovarian is 34.3%.

`Cc1ccccc1C[P+](c1ccccc1)(c1ccccc1)c1ccccc1`: the growth in the experiment on SK-MEL-2 melanoma is 2.07% (active); with EKVX NSCLC it was 29.5%; in the experiment with SN12C renal, 40.5%; with UO-31 renal, 76.6%; in the experiment with TK-10 renal, 36.1%; in the experiment on ACHN renal, 71%. Also, the growth in the experiment on A498 renal is 89.5%; in the experiment on CCRF-CEM leukemia, 24.9%; with MOLT-4 leukemia it was 35.7%; in the experiment with SR leukemia it was 22.2%; with RPMI-8226 leukemia, 10%; in the experiment on OVCAR-8 ovarian it was 18.7%. In addition, the growth is 55.2% in the experiment with OVCAR-5 ovarian; 3.27% (active) in the experiment on OVCAR-4 ovarian; 42.6% in the experiment on SK-OV-3 ovarian; 20% in the experiment with IGROV1 ovarian; 1.98% (active) with OVCAR-3 ovarian.

`Nc1n[nH]c2cccc(C#Cc3cccc(NC(=O)c4cccc(C(F)(F)F)c4)c3)c12`: the growth in the experiment with SK-MEL-2 melanoma is 8.52% (active); in the experiment with EKVX NSCLC, 65.4%; in the experiment on SN12C renal, 40.7%; in the experiment with UO-31 renal it was 3.58% (active); in the experiment on TK-10 renal, 41%; in the experiment with ACHN renal, 28.6%. Besides, the growth was 14.9% in the experiment on A498 renal; 28.8% with CCRF-CEM leukemia; 27.3% in the experiment with MOLT-4 leukemia; 27.2% in the experiment on SR leukemia; 29.3% in the experiment with RPMI-8226 leukemia; 47.2% with OVCAR-8 ovarian. Moreover, the growth in the experiment with OVCAR-5 ovarian was 31.3%; in the experiment on OVCAR-4 ovarian, 44.1%; in the experiment with SK-OV-3 ovarian it was 46.3%; with IGROV1 ovarian, -7.33% (active); in the experiment with OVCAR-3 ovarian, 49.2%; in the experiment on HS 578T breast it was -0.652% (active). In addition, the growth in the experiment on NCI/ADR-RES ovarian was 43.2%.

On to `FC(F)(F)c1cn(CCN2CCOCC2)c2ncnc(Cl)c12`, for which the growth in the experiment with SK-MEL-2 melanoma is 41.3%; with EKVX NSCLC, 92.6%; with SN12C renal it was 71.2%; with UO-31 renal it was -85.5% (active); with TK-10 renal, 113%; with ACHN renal it was 64.7%. Besides, the growth in the experiment with A498 renal was 105%; in the experiment with CCRF-CEM leukemia, 12.3%; in the experiment on MOLT-4 leukemia, 40.4%; in the experiment with SR leukemia, -40.3% (active); in the experiment with RPMI-8226 leukemia, 99%; with OVCAR-8 ovarian it was 18.7%. In addition, the growth with OVCAR-5 ovarian is 106%; in the experiment on OVCAR-4 ovarian it was 82.4%; in the experiment with SK-OV-3 ovarian it was 101%; in the experiment on IGROV1 ovarian, 13.4%; in the experiment on OVCAR-3 ovarian, 63.3%; with HS 578T breast, 81.9%. In addition, the growth in the experiment with NCI/ADR-RES ovarian is 92.8%.

For `COc1ccc(N)c(S)c1`, the growth in the experiment on SK-MEL-2 melanoma was 108%; in the experiment on EKVX NSCLC it was 91.7%; in the experiment on SN12C renal, 94.4%; with UO-31 renal, 78.9%; in the experiment with TK-10 renal, 105%; in the experiment with ACHN renal it was 98.2%. Also, the growth in the experiment with A498 renal was 112%; with CCRF-CEM leukemia, 98.2%; in the experiment on MOLT-4 leukemia it was 91%; in the experiment on SR leukemia it was 103%; with RPMI-8226 leukemia, 95.9%; in the experiment on OVCAR-8 ovarian, 90.6%. Further, the growth in the experiment on OVCAR-5 ovarian is 104%; in the experiment on OVCAR-4 ovarian, 96%; in the experiment with SK-OV-3 ovarian it was 85%; in the experiment on IGROV1 ovarian, 94.9%; with OVCAR-3 ovarian, 110%; in the experiment with HS 578T breast it was 102%. Moreover, the growth in the experiment on NCI/ADR-RES ovarian is 98.4%.

On to `O=C(Nc1ccc(F)cc1)Nc1ccc(Br)c(C(F)(F)F)c1`, for which the growth in the experiment on SK-MEL-2 melanoma was -11.1% (active); in the experiment on EKVX NSCLC it was 7.24% (active); in the experiment with SN12C renal, 11.3%; in the experiment with UO-31 renal, 7.01% (active); with TK-10 renal it was 10.4%; with ACHN renal, 2.25% (active). For the same compound, the growth with A498 renal was 4.62% (active); with CCRF-CEM leukemia, 6.73% (active); with MOLT-4 leukemia, 12.8%; with SR leukemia, 13.8%; with RPMI-8226 leukemia it was -29.7% (active); with OVCAR-8 ovarian, 11.4%. The growth in the experiment with OVCAR-5 ovarian is 30.2%; with OVCAR-4 ovarian, 22.5%; in the experiment with SK-OV-3 ovarian it was -8.74% (active); in the experiment on IGROV1 ovarian it was 25.7%; in the experiment with OVCAR-3 ovarian, 11.9%; in the experiment on HS 578T breast it was 35.4%. Also, in the experiment with NCI/ADR-RES ovarian, the growth was 1.19% (active).

Regarding `CCC(N)(C(=O)O)c1ccc(F)cc1` (stereo not given), the growth with SK-MEL-2 melanoma was 98%; in the experiment with EKVX NSCLC, 104%; with SN12C renal, 102%; in the experiment with UO-31 renal it was 98.5%; in the experiment with TK-10 renal it was 95.5%; in the experiment with ACHN renal it was 114%. The growth with A498 renal was 117%; with CCRF-CEM leukemia, 94.8%; in the experiment with MOLT-4 leukemia, 90.1%; in the experiment with SR leukemia, 105%; in the experiment with RPMI-8226 leukemia, 98.4%; with OVCAR-8 ovarian, 101%. Besides, the growth was 111% in the experiment on OVCAR-5 ovarian; 117% in the experiment with OVCAR-4 ovarian; 113% with SK-OV-3 ovarian; 109% in the experiment with IGROV1 ovarian; 99.9% in the experiment with OVCAR-3 ovarian; 111% with HS 578T breast. Further, the growth in the experiment with NCI/ADR-RES ovarian is 106%.

Take `C=C1C(=O)O[C@H]2[C@H]1CC/C(COC(=O)c1ccc3ccccc3c1)=C\CC[C@@]1(C)O[C@@H]21`: the growth with SK-MEL-2 melanoma was -70.4% (active); in the experiment on EKVX NSCLC, -75.5% (active); in the experiment on SN12C renal it was -54% (active); with UO-31 renal, -98.9% (active); in the experiment with TK-10 renal it was -95.9% (active); with ACHN renal, -100% (active). Further, the growth in the experiment on A498 renal was 64.1%; in the experiment with CCRF-CEM leukemia, -22.9% (active); in the experiment with MOLT-4 leukemia it was -14.1% (active); with SR leukemia, -19.4% (active); with RPMI-8226 leukemia it was -39.3% (active); with OVCAR-8 ovarian, -21.4% (active). Besides, the growth in the experiment with OVCAR-5 ovarian is -52.9% (active); in the experiment on OVCAR-4 ovarian, -36.7% (active); in the experiment on SK-OV-3 ovarian it was 82.6%; with IGROV1 ovarian, -75.1% (active); in the experiment on OVCAR-3 ovarian it was -93.1% (active); with HS 578T breast, 3.13% (active). Further, the growth in the experiment with NCI/ADR-RES ovarian was -37.7% (active).

Source of the values: PubChem BioAssay (NCI).
